# Source: the supplement of paper PMC8728848
# The entries come from a sample that favours the strongest signals as a whole.
# How the values were obtained:
# Assay in all cases: glycan array binding signal (z-score within array); higher = stronger binding
# Conditions in all cases: glycan notation: IUPAC condensed, linker removed
# [1] = target: Fuc(a1-2)Gal(b1-3)GalNAc(a1-3)[Fuc(a1-2)]Gal(b1-4)Glc
# In short: (§1)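 The Consortium for Functional Glycomics database supplied 3228 glycan arrays, of which those lacking an available protein sequence were dropped. The binding signal, a within-array Z-score, was averaged across arrays of the same protein sequence and across linkers. Negative scores can be read as non-binding.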
# [2] = target: Fuc(a1-2)Gal(b1-3)GalNAc(b1-4)[Neu5Ac(a2-3)]Gal(b1-4)Glc
# In short: as §1
# Fuc(a1-2)Gal(b1-3)GlcNAc = target: Fuc(a1-2)Gal(b1-3)GlcNAc
# In short: as §1
# [3] = target: Fuc(a1-2)Gal(b1-3)GlcNAc(b1-3)GalNAc
# In short: as §1
# [4] = target: Fuc(a1-2)Gal(b1-4)GlcNAc(b1-2)[Fuc(a1-2)Gal(b1-4)GlcNAc(b1-4)]Man(a1-3)[Fuc(a1-2)Gal(b1-4)GlcNAc(b1-2)Man(a1-6)]Man(b1-4)GlcNAc(b1-4)GlcNAc
# In short: as §1
# [5] = target: Fuc(a1-2)Gal(b1-4)GlcNAc6S
# In short: as §1
# [6] = target: Fuc(a1-2)Gal(b1-4)[Fuc(a1-3)]GlcNAc(b1-2)[Fuc(a1-2)Gal(b1-4)[Fuc(a1-3)]GlcNAc(b1-4)]Man(a1-3)[Fuc(a1-2)Gal(b1-4)[Fuc(a1-3)]GlcNAc(b1-2)Man(a1-6)]Man(b1-4)GlcNAc(b1-4)GlcNAc
# In short: as §1
# [7] = target: Fuc(a1-2)[Gal(a1-3)]Gal(b1-4)GlcNAc(b1-2)Man(a1-3)[Fuc(a1-2)[Gal(a1-3)]Gal(b1-4)GlcNAc(b1-2)Man(a1-6)]Man(b1-4)GlcNAc(b1-4)GlcNAc
# In short: as §1
# [8] = target: Fuc(a1-2)[GalNAc(a1-3)]Gal(b1-3)GalNAc(a1-3)[Fuc(a1-2)]Gal(b1-4)GlcNAc
# In short: as §1
# [9] = target: Fuc(a1-2)[GalNAc(b1-3)]Gal
# In short: as §1
# [10] = target: Fuc(a1-3)[Gal(b1-4)]GlcNAc(b1-3)GalNAc
# In short: as §1
# [11] = target: Fuc(a1-3)[Gal(b1-4)]GlcNAc(b1-4)Gal(b1-4)[Fuc(a1-3)]GlcNAc(b1-4)Gal(b1-4)[Fuc(a1-3)]GlcNAc
# In short: as §1
# [12] = target: Fuc(a1-3)[Gal(b1-4)]GlcNAc(b1-6)[Gal(b1-3)GlcNAc(b1-3)]Gal(b1-4)Glc
# In short: as §1
# Fuc(b1-3)GlcNAc = target: Fuc(b1-3)GlcNAc
# In short: as §1
# [13] = target: Gal(a1-3)Fuc(a1-2)Gal(b1-4)GlcNAc(b1-3)[Gal(a1-3)Fuc(a1-2)Gal(b1-4)GlcNAc(b1-6)]GalNAc
# In short: as §1
# Gal(b1-3)Gal = target: Gal(b1-3)Gal
# In short: as §1
# [14] = target: Gal(b1-3)[Fuc(a1-4)]GlcNAc(b1-3)Gal(b1-4)GlcNAc
# In short: as §1
# [15] = target: Gal(b1-4)GalNAc(a1-3)[Fuc(a1-2)]Gal(b1-4)GlcNAc
# In short: as §1
# [16] = target: Gal(b1-4)GlcNAc(b1-2)Man(a1-3)[Man(a1-6)]Man(b1-4)GlcNAc(b1-4)GlcNAc
# In short: as §1
# [17] = target: Gal(b1-4)GlcNAc(b1-3)Gal(b1-4)GlcNAc(b1-3)Gal(b1-4)GlcNAc
# In short: as §1
# [18] = target: Gal(b1-4)GlcNAc(b1-3)Gal(b1-4)[Fuc(a1-3)GlcNAc(b1-6)]Gal(b1-4)Glc
# In short: as §1
# [19] = target: Gal(b1-4)GlcNAc(b1-6)GalNAc
# In short: as §1
# Gal4S6S(b1-4)GlcNAc = target: Gal4S6S(b1-4)GlcNAc
# In short: as §1
# GalNAc(b1-3)Gal = target: GalNAc(b1-3)Gal
# In short: as §1
# [20] = target: GlcNAc(b1-3)Gal(b1-4)GlcNAc
# In short: as §1
# GlcNAc(b1-3)Man = target: GlcNAc(b1-3)Man
# In short: as §1
# Kdn(a2-3)Gal(b1-3)GlcNAc = target: Kdn(a2-3)Gal(b1-3)GlcNAc
# In short: as §1
# [21] = target: Man(a1-2)Man(a1-2)Man(a1-6)[Man(a1-3)]Man
# In short: as §1
# [22] = target: Man(a1-2)Man(a1-3)[Man(a1-2)Man(a1-6)]Man(a1-6)[Man(a1-2)Man(a1-2)Man(a1-3)]Man
# In short: as §1
# [23] = target: Man(a1-2)Man(a1-6)[Man(a1-3)]Man(a1-6)[Man(a1-2)Man(a1-2)Man(a1-3)]Man
# In short: as §1
# [24] = target: Man(a1-2)Man(a1-6)[Man(a1-3)]Man(a1-6)[Man(a1-2)Man(a1-2)Man(a1-3)]Man(b1-4)GlcNAc(b1-4)GlcNAc
# In short: as §1
# Man(a1-3)[Man(a1-6)]Man = target: Man(a1-3)[Man(a1-6)]Man
# In short: as §1
# [25] = target: Man(a1-3)[Man(a1-6)]Man(a1-6)[Man(a1-2)Man(a1-3)]Man(b1-4)GlcNAc(b1-4)GlcNAc
# In short: as §1
# [26] = target: Man(a1-3)[Man(a1-6)]Man(a1-6)[Man(a1-3)]Man
# In short: as §1
# [27] = target: Man(a1-3)[Man(a1-6)]Man(a1-6)[Man(a1-3)]Man(b1-4)GlcNAc(b1-4)GlcNAc
# In short: as §1
# [28] = target: Neu5Ac(a2-3)Gal(b1-3)GalNAc(b1-4)[Neu5Ac(a2-8)Neu5Ac(a2-3)]Gal(b1-4)Glc
# In short: as §1
# Neu5Ac(a2-3)Gal(b1-4)Glc = target: Neu5Ac(a2-3)Gal(b1-4)Glc
# In short: as §1
# [29] = target: Neu5Ac(a2-3)Gal(b1-4)[Fuc(a1-3)]GlcNAc6S
# In short: as §1
# [30] = target: Neu5Ac(b2-6)Gal(b1-4)GlcNAc
# In short: as §1
# [31] = target: Neu5Gc(a2-3)Gal(b1-4)[Fuc(a1-3)]GlcNAc
# In short: as §1
binder,measurement,setting,value
"BC2L-D C-terminal domain (Burkholderia cenocepacia), Q39MQ9_BURS3 (protein) LVIVDAVTLLSAYPEASRDPAAPTVIDGRHLYVVSPGDAAQLGHNDSRLFTGLSPGDQLHLRETALALRAEVSVLFIRFALKDAGIVAPIELEVRDAATAVPDADDLLHPSCRPLKDHYWRSDVLAAGATTCTADFAVCDRDGTVSGYFRWETSIEIAGSQPDTKQPGFKPSSDRNGNFSLPPNTAFKAIFYANAADRQDLKLFIDDAPEPAATFVGNSEDGVRLFTLNSKGGKIRIEASANGRQSATDARLAPLSAGDTVWLGWLGAEDGADADYNDGIVILQWPIT",glycan array binding signal (z-score),[1],-0.158
same,glycan array binding signal (z-score),[2],0.376
same,glycan array binding signal (z-score),Fuc(a1-2)Gal(b1-3)GlcNAc,0.536
same,glycan array binding signal (z-score),[3],-0.16
same,glycan array binding signal (z-score),[4],-0.137
same,glycan array binding signal (z-score),[5],0.114
same,glycan array binding signal (z-score),[6],-0.147
same,glycan array binding signal (z-score),[7],-0.167
same,glycan array binding signal (z-score),[8],-0.169
same,glycan array binding signal (z-score),[9],-0.242
same,glycan array binding signal (z-score),[10],-0.164
same,glycan array binding signal (z-score),[11],0.024
same,glycan array binding signal (z-score),[12],-0.165
same,glycan array binding signal (z-score),Fuc(b1-3)GlcNAc,-0.241
same,glycan array binding signal (z-score),[13],-0.159
same,glycan array binding signal (z-score),Gal(b1-3)Gal,-0.242
same,glycan array binding signal (z-score),[14],-0.137
same,glycan array binding signal (z-score),[15],-0.242
same,glycan array binding signal (z-score),[16],0.676
same,glycan array binding signal (z-score),[17],-0.242
same,glycan array binding signal (z-score),[18],-0.165
same,glycan array binding signal (z-score),[19],-0.2
same,glycan array binding signal (z-score),Gal4S6S(b1-4)GlcNAc,-0.243
same,glycan array binding signal (z-score),GalNAc(b1-3)Gal,-0.243
same,glycan array binding signal (z-score),[20],-0.241
same,glycan array binding signal (z-score),GlcNAc(b1-3)Man,-0.243
same,glycan array binding signal (z-score),Kdn(a2-3)Gal(b1-3)GlcNAc,-0.242
same,glycan array binding signal (z-score),[21],5.14
same,glycan array binding signal (z-score),[22],4.23
same,glycan array binding signal (z-score),[23],5.62
same,glycan array binding signal (z-score),[24],6.24
same,glycan array binding signal (z-score),Man(a1-3)[Man(a1-6)]Man,4.31
same,glycan array binding signal (z-score),[25],6.86
same,glycan array binding signal (z-score),[26],5.02
same,glycan array binding signal (z-score),[27],3.67
same,glycan array binding signal (z-score),[28],-0.154
same,glycan array binding signal (z-score),Neu5Ac(a2-3)Gal(b1-4)Glc,-0.248
same,glycan array binding signal (z-score),[29],-0.244
same,glycan array binding signal (z-score),[30],-0.248
same,glycan array binding signal (z-score),[31],-0.236
